Bioassay records as filed in PubChem.
A selection: hits, their analogues and other compounds. The true share with any hit is near 11%.
HP1b chromo inh: blocks HP1-beta chromodomain binding to methylated histone tails; Potency, µM (series often up to 114 µM), actives largely listed as inhibitors; AlphaScreen HP1-beta / biotin-H3K9me3 peptide binding; P83916; hit rate 0.56% among 390,000; further: nearly all actives have a fitted effect of over 70% in size
Target sequence (P83916 whole entry, looked up): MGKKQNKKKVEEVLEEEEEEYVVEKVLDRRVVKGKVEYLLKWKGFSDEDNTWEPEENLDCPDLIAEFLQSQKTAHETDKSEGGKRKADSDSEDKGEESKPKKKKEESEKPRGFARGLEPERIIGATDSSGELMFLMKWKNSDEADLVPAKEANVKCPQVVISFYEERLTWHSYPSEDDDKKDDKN
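Compound inhibition of the preformed complex between 50 nM HP1-beta and 50 nM biotinylated H3K9me3 peptide was read by AlphaScreen. Buffer was PBS pH 7.4 with 0.01% Tween-20. Incubations ran 30 min at room temperature, with 10 ug/mL donor/acceptor beads.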
BAZ2B inh: BAZ2B (human) inhibition; Q9UIF8; AlphaScreen BAZ2B-H3K14Ac peptide displacement; Potency, µM (doses to about 114 µM), usual class: inhibitors; hit rate 4.4% among 360,000; AID 504333; further: nearly all actives have a fitted effect of over 60% in size
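Compounds, titrated to a top concentration of 110 uM, were incubated 30 min at room temperature with preformed BAZ2B/acetyl-K14 H3 peptide complex (50 nM each). Proximity signal was measured by AlphaScreen after 20 min with beads.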
JMJD2A Tudor: blocks the human JMJD2A Tudor domain | O75164 | AlphaScreen JMJD2A-Tudor / H3K4me3 peptide binding | Potency, µM (highest dose often 114 µM), most hits filed as inhibitors | hit rate 4.4% among 390,000 | AID 504339; further: nearly all actives have a fitted effect of over 50% in size
G9a inh: inhibitors of human histone lysine methyltransferase G9a | Q96KQ7 | G9a H3K9 monomethylation, AlphaScreen, 2 h | Potency, µM (highest dose often 102 µM), hits mostly inhibitors | hit rate 8.8% among 350,000 | AID 504332; further: nearly all actives have a fitted effect of over 75% in size
Target sequence (Q96KQ7 913-1193 limits assumed): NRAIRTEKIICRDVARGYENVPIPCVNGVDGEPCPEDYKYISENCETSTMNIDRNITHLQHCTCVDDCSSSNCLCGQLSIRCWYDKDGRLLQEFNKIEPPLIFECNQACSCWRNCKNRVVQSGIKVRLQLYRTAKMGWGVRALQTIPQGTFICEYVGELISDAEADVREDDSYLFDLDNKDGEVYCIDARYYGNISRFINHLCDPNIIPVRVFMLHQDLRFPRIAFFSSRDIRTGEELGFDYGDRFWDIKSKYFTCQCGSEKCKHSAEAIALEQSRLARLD
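Compounds were preincubated with 20 nM G9a for 15 min, after which biotinylated H3K9 peptide (500 nM) and SAM (20 uM) started a 2 h room-temperature reaction. Monomethylated product was quantified by antibody-based AlphaScreen chemiluminescence.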
L3MBTL1 inh: L3MBTL1 (human) inhibition. AlphaScreen L3MBTL1–H3K9me1 peptide binding. Potency, µM (top dose mostly 57.1 µM), hits mostly inhibitors. hit rate 0.66% among 230,000. AID 485360; further: nearly all actives have a fitted effect of over 60% in size
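Read-out is AlphaScreen signal from streptavidin donor and nickel chelate acceptor beads (10 ug/mL final each) bridging L3MBTL1 (50 nM) and biotinylated K9-monomethylated H3(1-15) peptide (75 nM), after 30 min compound exposure at room temperature.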
Each line names hits and unclear results; the compound was inactive in the other large screens; ! = a repeat was not active. The call rests on the fitted dose curve; in most records, active means well fitted inhibition curve with a large enough effect; inconclusive means small, poorly fitted or top-dose-only effect; inactive means no such curve, though single readings can be large or run the other way.

CCCCn1c(NC(=O)c2ccccc2)c(C#N)c2nc3ccccc3nc21	none
Cc1ccc(Cl)cc1NC(=O)CSc1sc2c(O)cc(=O)[nH]c2c1C#N	none (no result: L3MBTL1 inh)
S=C1NCCc2ccccc2C1c1ccccc1Cl (stereo unspecified)	BAZ2B inh 45µM, JMJD2A Tudor inconclusive
O=C(NCCCn1ccnc1)C(=O)NCC(c1ccco1)N1CCN(c2ccccc2)CC1 (stereo unspecified)	BAZ2B inh 56µM
Cn1c(SCc2c(F)cccc2Cl)nc2c(c1=O)SCC2	BAZ2B inh 28.2µM, JMJD2A Tudor inconclusive, L3MBTL1 inh inconclusive
O=C1CC(c2ccccc2)Sc2ccccc2N1Cc1ccccc1F (stereo unspecified)	none (no result: L3MBTL1 inh)
Cc1ccc(C(=O)OCC(=O)Nc2sc3c(c2C#N)CCCCC3)cc1NC(=O)c1ccco1	none
COCCNC(=S)N/N=C(\C)c1ccccc1OC	none
Cc1ccc(Cn2cc(CCC(=O)O)c3ccccc32)cc1	G9a inh 45µM (no result: L3MBTL1 inh)
CCOC(=O)c1ccc(CNc2ncnc3nc[nH]c23)cc1	none (no result: BAZ2B inh, G9a inh, L3MBTL1 inh)
Cc1ccc(N=C2NC(=O)CS2)c(C)c1	none
Cc1ccc(C)c(-n2c(Cc3cc(=O)[nH]c(=O)[nH]3)nnc2SC(C)C)c1	G9a inh 50µM
Cc1sc(N/N=C/c2ccco2)nc1-c1ccccc1	BAZ2B inh inconclusive, JMJD2A Tudor inconclusive, G9a inh inconclusive
CNc1ccc(/C=C(\CCC(=O)O)c2nc3ccccc3s2)cc1[N+](=O)[O-]	BAZ2B inh 45µM, G9a inh inconclusive
Clc1ccccc1OCCN1CCCCC1	HP1b chromo inh inconclusive, JMJD2A Tudor 22µM, G9a inh inconclusive
COc1cccc(CNC(=O)CSc2ncc(S(=O)(=O)c3ccc(Br)cc3)c(=O)[nH]2)c1	none (no result: L3MBTL1 inh)
COc1ccc(N=C(C)C2=C(O)c3ccccc3C2=O)cc1	BAZ2B inh inconclusive, JMJD2A Tudor inconclusive
CC(C(=O)Nc1ncn[nH]1)N1C(=O)c2ccccc2C1=O (stereo unspecified)	G9a inh inconclusive
O=C(CSc1cn(CCNC(=O)c2ccccc2)c2ccccc12)NCC1CCCO1 (stereo unspecified)	none (no result: L3MBTL1 inh)
O=C(CCCN1C(=O)c2ccccc2C1=O)Nc1nccs1	G9a inh inconclusive (no result: L3MBTL1 inh)
O=C(C1=C(O)C(=O)N(CCN2CCOCC2)C1c1cccs1)c1cc2ccccc2o1 (stereo unspecified)	none (no result: BAZ2B inh, G9a inh, L3MBTL1 inh)
CCOc1ccc(NC(=O)CN2CCSc3ccc(S(=O)(=O)N4CCCC4)cc32)cc1	none (no result: L3MBTL1 inh)
COc1ccc(CC(=O)NNC(=O)c2cnccn2)cc1	G9a inh 7.9µM
Cc1ccccc1C(=O)NC1(C(F)(F)F)N=C(c2ccccc2)N(C2CCCCC2)C1=O (stereo unspecified)	none (no result: L3MBTL1 inh)
COc1cc(CNCc2ccccc2)cc(Cl)c1OC	G9a inh inconclusive
O=C(CN1CCN(S(=O)(=O)N2CCOCC2)CC1)Nc1cc(Cl)ccc1Cl	none (no result: L3MBTL1 inh)
O=C1CNC(=O)/C1=C\N1CCN(C(c2ccccc2)c2ccccc2)CC1	G9a inh 45µM
COc1ccc2nc(C)cc(SCC(=O)N/N=C/c3ccc(O)c(O)c3)c2c1	BAZ2B inh inconclusive, G9a inh 35µM
COc1cccc(C(c2nnnn2Cc2ccco2)N2CCN(Cc3ccccc3)CC2)c1OC (stereo unspecified)	BAZ2B inh 50µM
CNc1ncnc2c1ncn2[C@H]1C[C@H](OP(=O)(O)O)[C@@H](COP(=O)(O)O)O1	G9a inh 20µM! (no result: HP1b chromo inh, BAZ2B inh, JMJD2A Tudor, L3MBTL1 inh)
CC(C)C[C@@H](CN)NC(=O)c1nc[nH]c1C(=O)N[C@@H](Cc1ccccc1)C(=O)CNC[C@H](C)NC(=O)c1nc[nH]c1C(=O)N[C@@H](C)C(=O)O	JMJD2A Tudor 79µM (no result: BAZ2B inh, G9a inh, L3MBTL1 inh)
O=C(Cc1ccccc1)NCC(=O)OCC(=O)c1ccc2ccccc2c1	none (no result: BAZ2B inh, G9a inh, L3MBTL1 inh)
CCN(CC)CCNC(=S)Nc1ccc2nc(N3CCOCC3)cc(C)c2c1	G9a inh inconclusive (no result: L3MBTL1 inh)
Clc1ccccc1Nc1nc(-c2cccnc2)cs1	BAZ2B inh 56µM
COc1cc(OC)c(CN2CCCN(C)CC2)cc1Br	HP1b chromo inh inconclusive, BAZ2B inh 79µM, JMJD2A Tudor 1.4µM (no result: G9a inh)
COc1ccc(-n2c(=O)c3c4c(sc3n(Cc3ccc(F)cc3)c2=O)CCCC4)c(OC)c1	G9a inh inconclusive (no result: L3MBTL1 inh)
CCn1c(CN2CCN(c3cccc(C)c3C)CC2)n[nH]c1=S	G9a inh 7.94µM
